# PI5P4Ka inh: qHTS for Inhibitors of phosphatidylinositol 5-phosphate 4-kinase (PI5P4K) | Phosphatidylinositol 5-phosphate 4-kinase type-2 alpha (Homo sapiens), P48426 | PI5P4Kalpha enzyme, ADP-Glo luminescence, 60 min; hits give low values | max response, % | 1.2% of 330,000 active | AID 652105, 2013; active = max response of -50% or lower; inconclusive = between -30% and -50%; inactive = -30% or higher; also: value at the top dose of about 77 µM
#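 ADP-Glo luminescence end-point after a 60 min room-temperature kinase reaction. PI5P4Kalpha and substrate in HEPES pH 7.4 buffer with EGTA, 0.1% CHAPS and 5% DMSO; ATP at 5 microM final.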
# WRN helicase inh: qHTS for Inhibitors of WRN Helicase | Potency, µM (titrated, usually from 114 µM), for inactives: at the top dose activity change, negative = inhibition, hits mostly inhibitors | 0.46% of 360,000 active | WRN helicase unwinding, fluorescent forked duplex, kinetic | Bifunctional 3'-5' exonuclease/ATP-dependent helicase WRN (Homo sapiens), Q14191; also: potency is read from the fitted curve at half-maximal effect; nearly all actives have a fitted effect of over 55% in size
#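 WRN at 20 nM final was preincubated with compound for 15 min at room temperature; reaction started with 100 nM forked duplex oligonucleotide carrying fluorophore and quencher plus 2 mM ATP (final). Unwinding followed kinetically by red fluorescence (ex 525/em 598 nm).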
# USP1-UAF1 inh: Inhibitors of USP1/UAF1: Primary Screen. Ubiquitin carboxyl-terminal hydrolase 1 (Homo sapiens), O94782. recombinant USP1/UAF1, Ub-Rhodamine cleavage fluorescence. Potency, µM (titrated, usually from 57.1 µM), for inactives: at the highest dose activity change, negative = inhibition, actives largely listed as inhibitors. 0.23% of 390,000 active; also: potency is read from the fitted curve at half-maximal effect; nearly all actives have a fitted effect of over 60% in size
# Target sequence (O94782 whole entry, looked up): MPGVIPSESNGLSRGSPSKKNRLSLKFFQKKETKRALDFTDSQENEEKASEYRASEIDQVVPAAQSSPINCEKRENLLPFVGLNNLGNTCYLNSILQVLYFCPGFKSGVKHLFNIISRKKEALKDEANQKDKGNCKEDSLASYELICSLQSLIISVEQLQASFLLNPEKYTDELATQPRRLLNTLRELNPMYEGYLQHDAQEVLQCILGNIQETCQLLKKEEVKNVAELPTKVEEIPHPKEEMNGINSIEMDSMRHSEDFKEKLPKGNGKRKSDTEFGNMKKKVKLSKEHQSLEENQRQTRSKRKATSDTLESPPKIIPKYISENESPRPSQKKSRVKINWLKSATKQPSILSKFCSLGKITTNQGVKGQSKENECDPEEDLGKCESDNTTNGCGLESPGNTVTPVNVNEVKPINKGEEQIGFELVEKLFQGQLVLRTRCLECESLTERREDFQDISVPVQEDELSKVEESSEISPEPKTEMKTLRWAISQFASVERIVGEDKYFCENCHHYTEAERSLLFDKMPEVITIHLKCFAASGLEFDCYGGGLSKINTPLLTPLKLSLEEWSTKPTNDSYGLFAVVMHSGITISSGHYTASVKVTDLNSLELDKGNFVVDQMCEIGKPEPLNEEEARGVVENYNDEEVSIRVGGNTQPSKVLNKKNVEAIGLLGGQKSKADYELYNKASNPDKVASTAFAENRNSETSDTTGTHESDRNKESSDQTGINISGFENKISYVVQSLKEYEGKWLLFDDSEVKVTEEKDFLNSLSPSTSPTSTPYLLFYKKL
#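 USP1/UAF1 complex at 1 nM was preincubated with compound for 15 min at room temperature, then Ub-Rho substrate (150nM final) was added. Fluorescence (480/540 nm) was read kinetically, 6 reads every 60 seconds.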
# USP2a inh: qHTS Assay for Inhibitors of Ubiquitin-specific Protease USP2a Using CHOP2 as the Reporter; 0.01% of 330,000 active; Potency, µM (titrated, usually from 38.3 µM), for inactives: at the highest dose activity change, negative = inhibition, actives largely listed as inhibitors; USP2 core, Ub-CHOP2 coupled fluorogenic reporter, 485/531;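 also: potency is read from the fitted curve at half-maximal effect; plate controls were DMSO wells for no effect and full inhibition by NEM control for full effect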
#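 USP2 core (10nM final) preincubated 30min RT with compound in 20mM Tris-HCl pH 8.0, 2mM CaCl2, 2mM beta-mercaptoethanol, 0.05% CHAPS; 25nM Ub-CHOP2 plus 25nM reporter substrate added, fluorescence (Ex485/Em531) read after 60min.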
# PLK1 PBD block: qHTS for Inhibitors of PLK1-PDB (polo-like kinase 1 - polo-box domain): Primary Screen; Serine/threonine-protein kinase PLK1 (Homo sapiens), P53350; Plk1 PBD binding of FITC phosphopeptide, fluorescence polarization; Potency, µM, for inactives: max response, negative = inhibition, actives largely listed as inhibitors; 2.8% of 360,000 active; AID 720504, 2013; also: potency is read from the fitted curve at half-maximal effect; series mostly up to about 57 µM; nearly all actives have a fitted effect of over 65% in size
# * marks the source's active call; other numbers are inactive results; ? = inconclusive; . = no result given; ! = a repeat was not active; [ ] = dose if it differs, or a comment. This is a sample that favours compounds with a hit; in the whole collection about 3.3% have one here. Unless noted, calls follow the shape of the dose curve; as a rule, active = well fitted curve in the direction sought with a large enough effect; inconclusive = small, poorly fitted or top-dose-only effect, or another doubt; inactive = no such curve, though single readings can be large; an effect the other way counts as inactive or inconclusive. Unless noted, % is scaled to controls: 0 for no effect and ±100 for the full control effect.
SMILES,PI5P4Ka inh,WRN helicase inh,USP1-UAF1 inh,USP2a inh,PLK1 PBD block
Cc1ccc(OCC(=O)N(Cc2ccco2)Cc2ccco2)cc1C,.,.,-28.0%,.,.
O=c1c2ccc(F)cc2sn1-c1ccccc1,-108.3*,-7.0%,?,.,3.36µM*
Cc1[nH][nH]c(=O)c1C(c1c(C)[nH][nH]c1=O)c1cn(Cc2ccc(Cl)c(Cl)c2)c2ccccc12,?,-33.4%[57.1 µM],28.2µM*,3.1%,?
CCOC(=O)c1c(NC(=O)c2ccccc2Cl)sc2c1CCc1ccccc1-2,?,-11.8%,-10.1%,0.9%,6.7µM*
Cc1ccc(-c2nnc(-c3cccc(Br)c3)o2)cc1,0.1,0.5%,-16.0%,-2.6%,26.7µM*
O=C(NC(c1ccccc1)c1ccccc1)c1ccc(=O)[nH]n1,-8.6,5.2%[57.1 µM],-19.6%,-0.5%,23.8µM*
CCOC(=O)CSc1nc2cc3c(cc2c(=O)n1CCCC(=O)NCCc1ccc(OC)c(OC)c1)OCO3,.,.,-9.4%,.,.
CN1C(=O)NC(c2ccc(O)cc2)C2=C1CN(c1ccccc1)C2=O (stereo not given),-27.8,2.8%,-21.7%,-0.3%,23.8µM*
Cc1ccc(CN2C(=O)N/C(=C\c3ccc(-c4ccc(C(=O)O)cc4C)o3)C2=O)cc1,-22.6,?,-22.5%,5.5%,?
COc1ccc(N2CCN(c3nc4ccc(C)cc4n4nnnc34)CC2)cc1,.,.,19.8%,.,.
Cc1cc(C)cc(NC(=O)CCc2nc3sc4c(c3c(=O)[nH]2)CCCC4)c1,?,-14.8%,-14.5%,3.5%,0.0%
CCOC(=O)CSC1=C(C#N)C(=O)NC(c2ccc(OC)cc2)S1 (stereo not given),-63.2*,-2.4%,-9.0%,7.9%,11.9µM*
C[n+]1c(-c2ccccc2)cc2c(=Cc3ccccc3)c3ccccc3n21,-50.3*,?,3.98µM*,.,3.77µM*
CCOC(=O)/C(C#N)=C\c1ccc(N2CCN(C/C=C/c3ccccc3)CC2)cc1,23.0,?,28.2µM*,5.7%,-23.8%
CCOc1ccc(C(=O)Nc2ccccc2C(=O)O)cc1,-18.5,-6.8%,-16.3%,10.6%,26.7µM*
Cc1cccn2c(=O)cc(CSc3nnc(NC(=O)COc4ccc(F)cc4)s3)nc12,.,.,-12.0%,.,.
CCCOc1ccc(C2c3c(-c4ccccc4O)n[nH]c3C(=O)N2CCc2ccccc2)cc1OCC (stereo not given),.,.,-13.9%,.,.
O=C(NCCc1ccccc1)c1ccc2c(c1)CCN2S(=O)(=O)c1ccccc1,.,.,-5.8%,.,.
COc1ccc(-n2c(-c3ccc(F)cc3)cn3c4c(=O)n(C)c(=O)n(C)c4nc23)cc1,.,.,-30.1%,.,.
CCOc1ccc(C(=S)N2CCCC2)c(OCC)c1,-13.5,-8.8%,-8.5%,-0.3%,11.9µM*
CCOC(=O)C1CCCN(C(=O)CSc2ccc(NC(C)=O)cc2)C1 (stereo not given),-1.5,-28.1%,-19.3%,6.8%,21.2µM*
CCN1CCN(c2cc(C)c3cc(NC(=O)/C=C/c4cccc(Cl)c4)ccc3n2)CC1,.,.,-25.0%,.,.
Cc1ccc(Cn2c(CNS(=O)(=O)c3cccc([N+](=O)[O-])c3)nc3cccnc32)cc1,.,.,-21.9%,.,.
COc1cccc(OCC(=O)Nc2nnc3n2CCS3)c1,.,.,-10.5%,.,.
Cc1cccc(C)c1NC(=O)CSc1ncc2c(n1)-c1ccc(Cl)cc1N(Cc1ccccc1)S2(=O)=O,.,.,-5.3%,.,.
SMILES,PI5P4Ka inh,WRN helicase inh,USP1-UAF1 inh,USP2a inh,PLK1 PBD block
CCOC(=O)/C(=C\c1c[nH]c2ccccc12)NC(C)=O,-4.5,-13.9%,-16.3%,4.4%,21.2µM*
COc1ccc(/C=C/c2nc3ccccc3n2C)cc1,-62.5*,-3.0%,-25.0%,0.8%,-6.8%
CCN(CC(=O)NCc1ccccn1)S(=O)(=O)c1ccc(Cl)cc1,-5.2,-23.4%,6.1%,1.2%,26.7µM*
COc1ccc(OC)c(-c2csc(N(CC3CCCO3)C(=O)C3CCCCC3)n2)c1 (stereo not given),-25.1,-1.1%,-22.2%,-8.5%,16.8µM*
Cc1oc(-c2ccc(Cl)cc2)nc1CN1CCCC(C(=O)NC2CC2)C1 (stereo not given),-8.0,4.6%,-5.1%,0.9%,21.2µM*
COc1cccc(CN(C(=O)c2ccc([N+](=O)[O-])cc2)C2CCS(=O)(=O)C2)c1 (stereo not given),-4.8,-11.5%,-17.1%,3.4%,11.9µM*
COc1ccc(N2CCN(CCC(=O)c3ccc4ccccc4c3)CC2)cc1,0.3,-11.5%,-16.1%,-0.5%,6.7µM*
COc1ccc(-c2noc(N(c3ccc(F)c(Cl)c3)c3nc(-c4ccc(OC)c(OC)c4)no3)n2)cc1OC,.,.,-0.5%,.,.
O=C(Cn1cccc1C(=O)c1ccccc1)NCCc1ccccc1,2.0,0.6%,-2.3%,2.4%,-17.3%
O=C(O)CCN1C(=O)C2C3CC(C2C1=O)C1C(c2ccccc2)c2sc(=O)n(-c4ccccc4)c2SC31 (stereo not given),2.7,-3.3%,-6.3%,-0.2%,42.3µM*
CC(=O)Nc1cccc(-c2nc3ccccc3[nH]2)c1,9.2,0.5%,-18.5%,-1.1%,-1.5%
Cc1cccc(CCNC(=O)C2CCC(CNS(=O)(=O)c3c(C)cc(C)cc3C)CC2)c1 (stereo not given),.,.,-4.6%,.,.
Cc1ccccc1OCC(=O)N(Cc1ccc(C(C)C)cc1)C1CCS(=O)(=O)C1 (stereo not given),.,.,1.4%,.,.
CCCNC(=O)C1CCC(CNS(=O)(=O)c2ccc3c(c2)CC(C)N3C(C)=O)CC1 (stereo not given),4.0,2.5%,-4.9%,-3.6%,-1.6%
O=C(CC1CCCCC1)N=C1SC2CS(=O)(=O)CC2N1c1ccccc1 (stereo not given),-2.2,2.4%,-19.8%,2.2%,26.7µM*
CN(C)/C=C/C1=C([N+](=O)[O-])C(c2cccc([N+](=O)[O-])c2)NC(=O)N1 (stereo not given),-82.9*,-35.9%,-20.4%,7.6%,-11.7%
COc1ccc(N2CC(C(=O)OCC(=O)c3ccc(C)cc3)CC2=O)cc1 (stereo not given),4.2,2.8%,3.1%,1.9%,-11.0%
Cn1c(=O)[nH]c(=O)c2c1nc(Br)n2Cc1ccc(Cl)cc1,-17.8,-0.9%,-11.6%,.,1.6%
Cc1[nH][nH]c(=O)c1C(c1ccc(F)cc1)c1c(C)[nH][nH]c1=O,-4.6,4.2%,-7.6%,0.0%,?
CS(=O)(=O)N(Cc1ccccc1)c1ccc(C(=O)Nc2ccc(Cl)cc2)cc1,.,.,-32.5%,.,.
O=C(Nc1ccc(-n2nncc2-c2ccco2)cc1)c1cc2ccccc2oc1=O,.,50.1µM*,-15.4%,0.5%,-7.7%
O=S(=O)(c1ccc(NC(=S)N/N=C/c2ccc(O)c(O)c2)cc1)N1CCOCC1,-23.3,-26.5%,-7.5%,1.4%,-17.2%
NC(=O)CCC(NS(=O)(=O)c1ccc(Cl)cc1)C(=O)NCC1CCCCC1 (stereo not given),-18.8,-27.1%,-3.9%,2.4%,10.6µM*
COc1ccc(OC)c(C=C2CCc3ccccc3C2=O)c1,1.9,-0.3%,.,.,-9.9%

# Compound activity as filed in PubChem BioAssay.
